High-throughput results deposited in PubChem BioAssay by National Center for Advancing Translational Sciences (NCATS).
Only some compounds are listed: those with a hit (about 3.4% of all), similar ones and a draw of the others.
p53ts 39C kill = qHTS Screen for Compounds that Selectively Target Cancer Cells with p53 Mutations: Cytotoxicity of p53ts Cells at the Nonpermissive Temperature. H1299-p53A138V viability at 39C, ATP luminescence, 24 h. Potency, µM (highest dose often 46.1 µM), most hits filed as cytotoxic. actives 1.5% (n = 130,000). AID 902, 2007; further: nearly all actives have a fitted effect of over 55% in size
Tau fil binding = qHTS Assay for Tau Filament Binding | Microtubule-associated protein tau (Homo sapiens), P10636 | actives 2% (n = 71,000) | Potency, µM (series often up to 57.1 µM) | recombinant tau filaments, thioflavin S fluorescence, 15 h; filaments grown with octadecylsulfate alongside compound;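 further: actives lower thioflavin S fluorescence by blocking filaments or displacing dye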
Target sequence (P10636 whole entry, looked up): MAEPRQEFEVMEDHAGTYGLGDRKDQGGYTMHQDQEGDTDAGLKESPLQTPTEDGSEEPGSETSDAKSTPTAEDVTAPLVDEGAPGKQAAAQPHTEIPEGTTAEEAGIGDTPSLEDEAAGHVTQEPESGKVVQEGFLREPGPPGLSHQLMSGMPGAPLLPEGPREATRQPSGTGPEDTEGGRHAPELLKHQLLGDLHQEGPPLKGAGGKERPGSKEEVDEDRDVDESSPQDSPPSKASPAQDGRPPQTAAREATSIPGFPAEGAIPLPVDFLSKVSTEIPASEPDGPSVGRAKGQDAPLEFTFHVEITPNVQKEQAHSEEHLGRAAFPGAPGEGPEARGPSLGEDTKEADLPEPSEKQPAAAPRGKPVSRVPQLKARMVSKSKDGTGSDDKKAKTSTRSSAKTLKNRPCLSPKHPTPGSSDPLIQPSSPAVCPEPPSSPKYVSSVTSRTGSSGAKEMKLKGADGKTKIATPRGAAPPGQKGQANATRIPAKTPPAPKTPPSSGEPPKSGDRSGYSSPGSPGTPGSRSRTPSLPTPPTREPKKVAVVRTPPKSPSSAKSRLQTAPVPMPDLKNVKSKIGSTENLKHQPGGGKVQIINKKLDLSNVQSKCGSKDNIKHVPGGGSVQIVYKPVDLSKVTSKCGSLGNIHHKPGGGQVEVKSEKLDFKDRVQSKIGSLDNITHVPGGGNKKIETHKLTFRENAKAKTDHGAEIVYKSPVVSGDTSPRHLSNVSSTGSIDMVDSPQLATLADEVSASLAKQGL
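Recombinant tau protein (human, 1 uM final) plus 30 uM ODS in HEPES pH 7.4 with NaCl, DTT and thioflavine S. Compound present from the start; fluorescence at 510 nm after 15 h, 37 C.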
p53ts 32C tox = qHTS Screen for Compounds that Selectively Target Cancer Cells with p53 Mutations: Cytotoxicity of p53ts Cells at the Permissive Temperature; H1299-p53A138V at 32C, ATP luminescence viability, 24 h; Potency, µM (top dose mostly 46.1 µM), usual class: cytotoxic; actives 0.93% (n = 130,000); AID 924, 2007; further: nearly all actives have a fitted effect of over 55% in size
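Cells: H1299 p53ts (A138V), 600/well, pre-incubated 16–30 h at 37C. Cpd up to 46 uM, 24 h, 32C. Readout: ATPlite luminescence, 20 min RT. Normalization: DMSO vs tamoxifen 100 uM. AC50 by Hill equation.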
FLuc inh = qHTS Assay for Inhibitors of Firefly Luciferase; Luciferin 4-monooxygenase (Photinus pyralis), P08659; Potency, µM (titrated, usually from 57.1 µM), most hits filed as inhibitors; actives 2.2% (n = 72,000); AID 411, 2009; purified firefly luciferase, luminescence, 8 min; further: nearly all actives have a fitted effect of over 40% in size
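Inhibition of light generation by firefly luciferase from ATP and luciferin was profiled with concentration-response curves per sample, ATP held at 10 uM within the enzyme's linear range. Plates were read by luminescence after an 8-minute ambient incubation.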
Peg3 imprint = qHTS Assay for Compounds that Induce Erasure of Genomic Imprints. mouse ES Peg3-LacZ reporter, beta-gal luminescence, 40 h. Potency, µM (titrated, usually from 60.7 µM), usual class: activators. actives 0.02% (n = 110,000)
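Readout: BetaGlo luminescence (5 min, room temp) for LacZ from the normally silent maternal Peg3 allele in female Peg3LacZ-Neo ES cells. Cells 300/well, 40 h, 37C, 5% CO2. Data normalized per plate to negative controls.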
Of the large screens only hits and unclear results are named; the others gave an inactive call; ! = not confirmed by another sample. The call rests on the fitted dose curve; in most records, active means well fitted curve in the direction sought with a large enough effect; inconclusive means small, poorly fitted or top-dose-only effect, or another doubt; inactive means no such curve, though single readings can be large; an effect the other way counts as inactive or inconclusive.

Cn1c(SC2=CS(=O)(=O)c3ccccc32)nc2ccccc21	p53ts 39C kill 13µM, p53ts 32C tox inconclusive
CCCC[C@H]1C[C@@H]1[C@@H]1N(P(=O)(c2ccccc2)c2ccccc2)[C@](CO)(c2ccccc2)CC12CC2	p53ts 39C kill inconclusive (no result: FLuc inh)
Cc1ccc(OCCCSc2nc(-c3ccc(C(C)(C)C)cc3)nc3cc(=O)[nH]n23)cc1C	p53ts 39C kill 20µM, p53ts 32C tox inconclusive (no result: Tau fil binding, FLuc inh)
CCn1nc(C)c2c(-c3ccccc3)cc(=O)n(C(C)C(=O)NCc3cccc(OC)c3)c21 (configuration not stated)	none (no result: Tau fil binding, FLuc inh)
COc1cc(C2c3c(oc4cc(C)c(C)cc4c3=O)C(=O)N2CCCN2CCOCC2)ccc1O (configuration not stated)	none (no result: Tau fil binding, FLuc inh)
Cc1nc2ccc(NC(=O)N3CCCCC3)cc2nc1C	none (no result: Tau fil binding, FLuc inh, Peg3 imprint)
C=CC1=C(C)C2=Cc3c(C=C)c(C)c4[n]3[Sn+2][n]3c(c(C)c(CCC(=O)O)c3=CC3=NC(=C4)C(C)=C3CCC(=O)O)=CC1=N2	Tau fil binding inconclusive
Cc1ccc2[nH]cc(C(c3ccccc3)c3ccc(C)s3)c2c1 (configuration not stated)	p53ts 39C kill 12.6µM, p53ts 32C tox inconclusive (no result: Tau fil binding, FLuc inh)
N#Cc1cccc(NC(=O)N2CCCC3(CCN(C(=O)c4cnccn4)CC3)C2)c1	none (no result: Peg3 imprint)
CCCCCS(=O)(=O)c1oc(-c2cccs2)nc1S(=O)(=O)c1ccc(C)cc1	p53ts 39C kill 3.2µM, p53ts 32C tox inconclusive (no result: Tau fil binding, FLuc inh)
COc1ccccc1N1CCN(C(=O)CSc2ncccc2-c2nc3ccccc3[nH]2)CC1	Tau fil binding inconclusive, FLuc inh inconclusive
CC(C)Cn1nc(NC(=O)c2cccc(Cl)c2)c2cc3ccccc3nc21	p53ts 39C kill 12.6µM (no result: Tau fil binding, FLuc inh)
Cc1ccc(CNC(=O)c2ccc(CS(=O)(=O)Cc3ccc(F)cc3)o2)cc1	none (no result: Tau fil binding, FLuc inh)
Cc1cc(C)c2c(CC(=O)N3CCN(c4cccc(Cl)c4)CC3)coc2c1	none (no result: Tau fil binding, FLuc inh)
COc1ccc(NC(=O)N2CCCC3(CCN(S(C)(=O)=O)CC3)C2)cc1	none (no result: Peg3 imprint)
Cc1cc(S(=O)(=O)Nc2ccccc2C(=O)O)ccc1F	none (no result: Tau fil binding, FLuc inh, Peg3 imprint)
CCOc1ccc(NC(=O)c2cccc3c2C(=O)N(Cc2cccnc2)C3)cc1	p53ts 39C kill inconclusive, p53ts 32C tox inconclusive, FLuc inh 3.98µM
COc1ccc(C2/C(=C(/O)c3ccccc3)C(=O)C(=O)N2CCO)cc1 (configuration not stated)	none (no result: Tau fil binding, FLuc inh, Peg3 imprint)
O=C(c1cccs1)N1CCC(c2ccccc2)C1 (configuration not stated)	FLuc inh 13µM
C/C(CCC(=O)OC[C@@H]1O[C@H](C#Cc2ccccc2)C=C[C@@H]1Oc1ccc(C)cc1)=N/OC[C@@H](O)COCc1ccco1	none (no result: Tau fil binding, Peg3 imprint)
Cc1cccc(S(=O)(=O)c2cn(C)c3cc(N4CCN(c5ccc(F)cc5)CC4)c(F)cc3c2=O)c1	none (no result: p53ts 39C kill, Tau fil binding, FLuc inh, Peg3 imprint)
CC(=O)Nc1ccccc1OCC(=O)c1cc(C)n(Cc2cccs2)c1C	none
Cc1nc(N2CCOCC2)c2c(C(=O)N3CCN(c4ccccc4F)CC3)c(C)oc2n1	none (no result: Tau fil binding, FLuc inh)
CCn1c(SCc2ccccc2Cl)nc(=O)c2c(C(=O)OC)cc(C3CC3)nc21	p53ts 39C kill 13µM (no result: Tau fil binding, FLuc inh)
COCCn1c(=O)c(-c2ccc(Cl)cc2)nc2cnc(Nc3ccccc3)nc21	Peg3 imprint inconclusive
O=C(Nc1ccc2nc(-c3ccco3)c(-c3ccco3)nc2c1)N1CCCCCC1	Tau fil binding 1.26µM
CCCC(=O)Nc1nc2ccc(OC)cc2s1	FLuc inh 12.6µM
O=C(Nc1nc(-c2ccncc2)cs1)c1ccco1	Tau fil binding 12.6µM
CC(C)(C)c1ccc(Cn2nnc3c(=O)[nH]c(C4CCN(C(=O)Cc5cccs5)CC4)nc32)cc1	p53ts 39C kill 15.8µM, p53ts 32C tox inconclusive
COc1ccccc1NC(=O)Cn1c(=O)n(-c2cccc(C)c2)c(=O)c2c1c1cc(C)ccc1n2C	none (no result: Tau fil binding, FLuc inh)
O=c1cnc2cnc(Nc3ccccc3)nc2n1CCc1ccccc1	none
COc1ccc(-c2nnc(SCC(=O)c3cc(C)n(Cc4cccs4)c3C)o2)cc1	none
CC1(C)CC(=O)c2sc(NC(=O)c3cccs3)nc2C1	p53ts 39C kill 1.6µM, p53ts 32C tox 1.6µM (no result: Tau fil binding, FLuc inh, Peg3 imprint)
CCCc1nnc(NC(=O)C(CC)Sc2nnc3c4ccccc4n(C)c3n2)s1 (configuration not stated)	none (no result: Tau fil binding, FLuc inh)
CCc1ccc(C(=O)c2cn(CC(=O)Nc3ccc(Cl)cc3)c3cc4c(cc3c2=O)OCO4)cc1	none (no result: Tau fil binding, FLuc inh)
COCc1nnc(NC(=O)c2sc3ccccc3c2Cl)s1	p53ts 39C kill 15.8µM, p53ts 32C tox inconclusive, FLuc inh 20µM
COc1ccc(NS(=O)(=O)c2ccc(I)cc2)cc1N1CCN(C)CC1	Tau fil binding 40µM
O=S(=O)(c1ccccc1)c1nc(-c2ccc(F)cc2)oc1N1CCCCCC1	none (no result: Tau fil binding, FLuc inh)
Brc1cc(Oc2cc(Br)c(Br)c(Br)c2Br)c(Br)c(Br)c1Br	none (no result: FLuc inh)
CCOc1nc(C#N)nc(N2CCCCC2)n1	Tau fil binding 13µM
Cc1ccc(C(=O)Nc2nc3c(s2)CCCC3)o1	none
NCCCCN=C(N)N	Tau fil binding 39.8µM!
COc1cccc(Nc2ncc3nc(C)c(=O)n(CCC#N)c3n2)c1	Tau fil binding 25µM (no result: Peg3 imprint)
COc1cc(/C=C/C(=O)N2CCCCC2=O)cc(OC)c1OC	p53ts 39C kill 12.6µM, p53ts 32C tox 12.6µM (no result: Tau fil binding, FLuc inh)
CCc1ccc(-c2nc(CN3CCC(C(=O)NCCN(CC)c4ccccc4)CC3)c(C)o2)cc1	Tau fil binding inconclusive, Peg3 imprint inconclusive
COc1cc(/C=C/C(=O)N2C(=O)c3cccc(N)c3C2=O)cc(OC)c1OC	none (no result: Tau fil binding, p53ts 32C tox, FLuc inh, Peg3 imprint)
Cc1nc2ccn(Cc3ccco3)c(=O)c2cc1C(=O)NCc1ccccc1F	none (no result: Tau fil binding, FLuc inh)
Cc1nn(-c2nc3ccccc3s2)c(C)c1Oc1ccccc1O	p53ts 39C kill inconclusive, p53ts 32C tox 12.6µM, FLuc inh inconclusive
